# ASM inhibitor: blocks human secretory acid sphingomyelinase. 340,000 tested, 0.006% active. Potency, µM (titrated, usually from 57.5 µM), without a hit: at the highest dose activity change, negative = inhibition, most hits filed as inhibitors. placental ASM, HMU-PC fluorogenic substrate, 60 min
#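 Human placenta-derived ASM enzyme was preincubated with compound for 10 minutes at room temperature, then given fluorogenic substrate HMU-PC0 (9 uM final) for 60 minutes at 37 °C; a pH 10 stop preceded fluorescence reading at Ex 386/Em 447 nm.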
# Pin1 inhibitor: blocks the human prolyl isomerase Pin1 | 390,000 tested, 0.009% active | Q13526 | Potency, µM (highest dose often 115 µM), for inactives: at the top dose activity, negative = inhibition, actives largely listed as inhibitors | Pin1 FP peptide displacement, HiFluor488, 10 min; active = well fitted inhibition curve with a large enough effect in the polarisation, with a control signal flat, not every such curve was filed as active; inconclusive = small, poorly fitted or top-dose-only effect, or effect the other way, or a change in a side signal; inactive = no such curve, though single readings can be large or run the other way; the % refers to the polarisation; note: % is set by controls: 0 for no effect and ±100 for the full control effect
# Target sequence (Q13526 whole entry, looked up): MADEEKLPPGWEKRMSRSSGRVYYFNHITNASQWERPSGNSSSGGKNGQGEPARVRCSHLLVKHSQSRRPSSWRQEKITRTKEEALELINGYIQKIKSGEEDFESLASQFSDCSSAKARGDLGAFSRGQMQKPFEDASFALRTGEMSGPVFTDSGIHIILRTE
# Tb PFK block: inhibitors of T. brucei phosphofructokinase; AID 485367; Potency, µM (doses to about 57.5 µM), for the others: top-dose activity, negative = inhibition, actives largely listed as inhibitors; T. brucei PFK, ADP-Glo luminescence; 330,000 tested, 0.17% active; O15648;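 note: 0% = uninhibited 1x PFK enzyme wells and -100% = no-enzyme wells; nearly all actives have a fitted effect of over 60% in size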
#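 1.25 nM PFK with 0.5 mM F6P and 0.1 mM ATP in 0.1 M TEA pH 8.0, 5 mM MgCl2, incubated 45 min at room temperature; ADP measured by ADP-Glo luminescence; compounds titrated up to 57 uM.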
# PLK1 PBD block: inhibitors of human PLK1 polo-box domain binding; AID 720504; Plk1 PBD binding of FITC phosphopeptide, fluorescence polarization; Potency, µM, without a hit: max response, negative = inhibition, hits mostly inhibitors; 360,000 tested, 2.8% active; P53350; note: series mostly up to about 57 µM; % is set by controls: 0 for no effect and ±100 for the full control effect; nearly all actives have a fitted effect of over 65% in size
# TDP1 block: TDP1 (human) enzyme inhibition; 350,000 tested, 0.28% active; recombinant TDP1, AlphaScreen DNA substrate cleavage; Potency, µM (highest dose often 130 µM), without a hit: at the highest dose activity change, negative = inhibition, hits mostly inhibitors; Q9NUW8; note: % is set by controls: 0 for no effect and ±100 for the full control effect; nearly all actives have a fitted effect of over 40% in size
#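 E. coli-derived human Tdp1, 1 nM final. Cpd preinc 15 min RT; substrate 15 nM final, 5 min RT; AS bead mix 10 ug/ml final, 10 min RT. Signal loss = tyrosine-FITC cleavage. No-enzyme wells = max signal.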
# VDR inhibitor: inhibitors of human vitamin D receptor; P11473; VDR-SRC2-3 peptide fluorescence polarization, 2 h; Potency, µM, inactives show max response, negative = inhibition, hits mostly inhibitors; 400,000 tested, 0.93% active; AID 504847; note: % is set by controls: 0 for no effect and ±100 for the full control effect
# Target sequence (P11473 whole entry, looked up): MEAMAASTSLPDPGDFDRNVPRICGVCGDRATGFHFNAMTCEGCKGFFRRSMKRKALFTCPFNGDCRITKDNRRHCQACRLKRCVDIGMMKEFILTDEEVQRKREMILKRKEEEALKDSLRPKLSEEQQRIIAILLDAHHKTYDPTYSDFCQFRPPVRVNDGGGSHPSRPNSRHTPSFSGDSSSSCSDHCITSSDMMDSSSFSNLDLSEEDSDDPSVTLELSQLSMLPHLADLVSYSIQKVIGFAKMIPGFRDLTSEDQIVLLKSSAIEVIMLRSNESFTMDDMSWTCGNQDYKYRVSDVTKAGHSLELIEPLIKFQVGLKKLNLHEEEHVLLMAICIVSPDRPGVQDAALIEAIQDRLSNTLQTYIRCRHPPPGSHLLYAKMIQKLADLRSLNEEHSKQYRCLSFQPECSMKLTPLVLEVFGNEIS
#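 Compounds are added to VDR with labelled SRC2-3 coactivator peptide and held 2 h at room temperature. Inhibition of the VDR–peptide interaction is then read as a change in fluorescence polarization.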
# * hit, by the source's call; i = inactive; ? = inconclusive; · = no result given; ! = not confirmed by another sample; [ ] = another dose, or the depositor's remark. A selection: hits, their analogues and other compounds. The true share with any hit is near 3.1%. Unless noted, calls come from the whole dose curve; as a rule, active = well fitted curve in the direction sought with a large enough effect; inconclusive = small, poorly fitted or top-dose-only effect, or another doubt; inactive = no such curve, though single readings can be large; an effect the other way counts as inactive or inconclusive. Potency is the fitted concentration of half-maximal effect.
SMILES,ASM inhibitor,Pin1 inhibitor,Tb PFK block,PLK1 PBD block,TDP1 block,VDR inhibitor
COc1ccc(-n2c(-c3ccc(C)cc3)cc3c2CC(C)(C)CC3=O)c(OC)c1,·,5.5%,·,·,12.7%,-10.0%
CN(C)C(=S)Nc1nc2ccccc2s1,-1.4%,-0.3%,?,10.6µM*,7.4%,?
O=C(CCCC(=O)c1ccccc1)NCc1ccccc1,-0.9%,0.4%,-1.3%,?,·,-20.6%
CCN(CC)CCNC(=O)c1ccc2c(c1)NC(=O)C(CS(=O)(=O)Cc1ccc(F)cc1Cl)N2 (stereo not drawn),·,-14.6%,·,·,7.0%,12.4%
Cc1ccc(-n2c(N)c(C(=O)N3CCOCC3)sc2=S)cc1,0.0%,3.0%,-16.0%,15µM*,6.9%,89.1µM*
COC(=O)c1cc(-c2ccccc2)sc1NC(=O)CN1C(=O)c2ccccc2C1=O,-1.6%,20.1%,0.6%,11.9µM*,2.0%,-26.6%
COc1ccc(NS(=O)(=O)c2ccc(O)c(NC(=O)c3cc4c(C)nn(-c5ccc(F)cc5)c4s3)c2)cc1,·,?,0.6%,75.2µM*,2.7%,-10.9%
CCSc1nnc2ccc(-c3ccc(OC)c(OC)c3)nn12,32.6%,-0.5%,1.6%,21.2µM*,0.4%,?
Cc1cccc(N2CCN(S(=O)(=O)c3c(C(=O)N4CCC(C)CC4)c(C)n(C)c3C)CC2)c1C,·,-4.4%,·,·,8.8%,2.5%
Cc1ccc2cc(C3CC(c4ccco4)=NN3C(=O)CCC(=O)O)c(Cl)nc2c1 (stereo not drawn),4.6%,-0.6%,-5.9%,?,2.7%,31.6µM*
COc1ccc(Cn2c(=O)c3oc4ccccc4c3n(CC(=O)Nc3c(C)cccc3C)c2=O)cc1,·,-5.9%,·,·,0.0%,12.2%
Cc1ccccc1N=C1NC(=O)/C(=C/c2cccnc2)S1,-0.5%,-0.3%,-2.2%,-16.4%,8.3%,-23.4%
CC(C)(C)c1ccc(OCCn2c(CCNC(=O)C3CCCCC3)nc3ccccc32)cc1,·,1.1%,·,·,1.4%,?
CC(=O)Nc1ccc(C(=O)Nc2nc(-c3ccccn3)cs2)cc1,-7.6%,1.6%,?,23.8µM*,7.7%,-24.1%
COCCNC(=O)C(c1ccco1)N(C(=O)Cn1nnc2ccccc21)c1cc(C)ccc1C (stereo not drawn),-1.3%,4.1%,-6.1%,3.36µM*,3.7%,?
Nn1c(Cc2ccc(Br)cc2)n[nH]c1=S,-0.9%,2.6%,-24.5%,11.9µM*,7.5%,89.1µM*
CC1CCC2(C1)N=C(Nc1nc3ccccc3o1)NC1=C2C(=O)CCC1 (stereo not drawn),·,?,·,·,1.1%,·
O=C(O)COc1ccc(C(=O)c2cccs2)c(Cl)c1Cl,·,·,·,·,-11.2%,-18.3%
CCOC(=O)c1ccc(O)cc1,·,·,·,·,0.0%,0.2%
COc1ccc(C(=O)N/C(=C/c2cccnc2)C(=O)Nc2cccc(C(C)=O)c2)cc1OC,3.3%,-1.3%,0.3%,29.9µM*,-0.3%,-14.0%
CCc1ccc(Nc2n[n+](C)c(-c3ccncc3)s2)cc1,-18.7%,-6.4%,3.0%,?,·,79.4µM*
Cn1cnc([N+](=O)[O-])c1Sc1nc2ccccc2[nH]1,5.0%,0.8%,6.2%,-12.4%,3.5%,-14.8%
O=C(NC1CCS(=O)(=O)C1)Oc1ccccc1 (stereo not drawn),0.8%,-3.4%,1.6%,26.7µM*,0.0%,-16.4%
COc1ccc(NC(=S)Nc2ccc3nsnc3c2)cc1,12.1%,?,-1.8%,13.4µM*,0.0%,89.1µM*
Cc1ccc(S(=O)(=O)N2[C@@H](c3ccc(Br)cc3)C(C(=O)O)=CC[C@H]2c2ccc(Cl)cc2)cc1,-5.2%,?,1.8%,26.7µM*,0.0%,-25.7%
SMILES,ASM inhibitor,Pin1 inhibitor,Tb PFK block,PLK1 PBD block,TDP1 block,VDR inhibitor
Cc1ccc(S(=O)(=O)N2[C@@H](c3ccc(Cl)cc3)C(C(=O)O)=CC[C@H]2c2ccc(Cl)cc2)cc1,-11.3%,?,-20.3%,?,1.8%,-22.6%
O=C(Nc1nnc(Cc2ccccc2)s1)c1ccco1,1.8%,-0.9%,4.0%,-1.6%,2.0%,-4.4%
CCN(CC)c1ccc(CNc2nc3ccccc3n2CC)cc1,1.9%,1.1%,-5.6%,-19.0%,·,25.0%
O=C1c2ccccc2C(=O)N1c1ccc2ccccc2n1,·,?,·,·,1.5%,·
O=C(CSc1ccccc1)N1CCc2c([nH]c3ccccc23)C1c1ccc(Cl)cc1 (stereo not drawn),·,6.9%,·,·,8.1%,-3.1%
COc1ccc(-n2nc3c(N4CCCC(C(=O)NCc5ccc(C)cc5)C4)nnc(C)c3c2C)cc1 (stereo not drawn),·,42.6%,·,·,-12.3%,10.6%
CCc1ccc2nc(SCC(=O)N3CC(=O)Nc4ccccc43)c(C#N)cc2c1,-11.1%,?,-2.1%,21.2µM*,4.2%,?
COc1ccc(-c2noc(-c3ccccc3-c3ccccc3)n2)cc1,-3.6%,6.7%,-0.6%,4.0%,-3.1%,0.2%
CCCCCCN,·,·,·,·,3.1%,·
COc1cc(C(=S)N2CCN(c3cccc(Cl)c3)CC2)ccc1O,-16.7%,-1.4%,?,4.74µM*,2.5%,39.8µM*
CCCC(=O)c1cc(F)c(N2CCOCC2)cc1C,-0.5%,0.7%,-5.7%,23.8µM*,2.9%,-6.4%
Cn1nc(-c2cccnc2)nc2c(=O)n(C)c(=O)nc1-2,·,·,·,·,1.2%,-8.1%
CC(C)c1cnc2c(c1SCc1ccc([N+](=O)[O-])cc1)c(=O)n(C)c(=O)n2C,·,-1.2%,·,·,5.4%,-7.0%
COc1cc(C(=O)NCCCCCCNC(=O)c2cc(OC)c(OC)c(OC)c2)cc(OC)c1OC,-0.8%,2.9%,1.0%,-3.7%,·,13.1%
CC(=O)c1ccc(N2C(=O)N(Cc3cccc(C(F)(F)F)c3)c3ccccc3S2(=O)=O)cc1,·,8.4%,·,·,0.5%,17.3%
COc1ccc(-n2c(=O)c3c4c(sc3n(CC(=O)N3CCCCC3C)c2=O)CCC4)c(OC)c1 (stereo not drawn),·,1.1%,·,·,5.5%,-13.7%
NC(=S)NNC(=O)Nc1ccc(Cl)c(Cl)c1,4.8%,1.6%,16.9µM*,-16.2%,5.6%,?
O=[N+]([O-])c1ccc(-n2nnnc2-c2ccccc2)c([N+](=O)[O-])c1,-0.9%,-8.9%,1.0%,-24.1%,4.7%,-21.1%
Cc1ccc(-n2c(C)nn(Cc3ccc([N+](=O)[O-])cc3)c2=O)cc1,2.5%,-0.6%,-1.5%,-2.7%,0.0%,-13.7%
CCOc1ncccc1C(=O)Nc1ccc(Cl)cc1,-1.0%,-1.1%,-2.9%,10.6µM*,3.1%,?
NC(=O)c1c(NC(=O)C2CC=CCC2C(=O)O)sc2c1CCCCC2 (stereo not drawn),-1.4%,?,?,26.7µM*,·,70.8µM*
CCOC(=O)c1ccc(OS(=O)(=O)c2ccccc2)c(OC)c1,-2.1%,-2.1%,-7.5%,26.7µM*,-1.2%,?
N#Cc1cnc(Sc2ccccc2)nc1,0.7%,-4.4%,1.3%,29.9µM*,1.3%,?
Cc1ccc(C)c(N(C(=O)CCC(=O)Nc2cc(C)on2)C(C(=O)NC2CCCC2)c2ccco2)c1 (stereo not drawn),0.3%,3.1%,2.2%,3.77µM*,4.1%,-3.8%
CCCCCC1(C(=O)OCC)CC(CSC(=N)N)OC1=O (stereo not drawn),3.3%,0.8%,-2.4%,29.9µM*,1.2%,-20.5%

# Source: PubChem BioAssay (National Center for Advancing Translational Sciences (NCATS))
